WT yeast gro inh = growth inhibition of WT yeast, mitochondrial fusion screen | mitochondrial fusion phenotypic screen, WT strain | inhibition, % at 10 µM | 190,000 tested, 2.1% active | AID 1362; in the data active = inhibition above about 58%; tested in S. cerevisiae
Lmaj promast = reduces viability of Leishmania major promastigotes; resazurin fluorescence viability; inhibition, % at 10 µM; 200,000 tested, 9% active; in the data active = inhibition above about 50%;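 also: promastigotes grown with compound for 44 hours at 28 °C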
Ins promoter up = MIN6 insulin promoter up-regulation | z-score at 5 µM | MIN6 insulin promoter-GFP reporter, high-content imaging; hits give high values | 190,000 tested, 0.3% active;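 active = z-score above 3 at 5 µM with at least 500 cells counted in the well; inconclusive = wells under 500 cells, flagged as cytotoxic or low count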
INS promoter inh = TRM-6 insulin promoter activity inhibition; TRM-6 cells (human fetal islet line), insulin promoter-eGFP reporter, imaging; reporter expression induced with tamoxifen; inhibition, % at 2 µM; 130,000 tested, 0.9% active; AID 1273;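 active = inhibition above the mean plus 3 SD, with well images judged a real hit on visual review, cut at about 60% in these data, passing the limit was not always enough; inconclusive = inhibition over the cutoff but images rejected on review; inactive = inhibition not above the cutoff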
Autophagy HCS = modulators of autophagy. MEF GFP-LC3 puncta imaging; test concentration mostly 10 µM. calls only at 10 µM (by protocol). 190,000 tested, 0.98% active. AID 463193;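 active = percentage of spot-positive cells more than 3 SD above its plate mean, without a fluorescence outlier flag or 80% toxicity; inconclusive = no clear call, values can overlap the other calls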
Of the large screens only hits and unclear results are named; the others gave an inactive call. This is a sample that favours compounds with a hit; in the whole collection about 11% have one here.

Cc1cc(C)c(-c2noc(C(=O)OC(C)(C)C)c2C(=O)OC(C)(C)C)c(C)c1	WT yeast gro inh 65.6 (no result: INS promoter inh)
CC(=O)NCCC(=O)Nc1cccc(S(=O)(=O)N(C)c2ccccc2)c1	none
Cc1cccc(NC(=O)COc2ccc(/C=C\c3[nH]c(=O)[nH]c(=O)c3[N+](=O)[O-])cc2)c1	none (no result: INS promoter inh)
COc1ccc(C(=O)OCN2C(=O)c3ccccc3C2=O)cc1	none
Cc1nn(Cc2ccc(Cl)cc2)c(C)c1NC(=O)C(c1ccccc1)c1ccccc1	Lmaj promast 99
COc1cc(OC)cc(-c2n[nH]c(=S)n2-c2ccc3c(c2)OCCO3)c1	Lmaj promast 71 (no result: INS promoter inh)
CCOC(=O)C(=CNc1ccc(C#N)cc1)C(=O)OCC	none (no result: INS promoter inh)
Cc1ccc2cc(S(=O)(=O)NCCCN3CCOCC3)ccc2c1	Lmaj promast 93.2 (no result: INS promoter inh)
CC1=CC(C)(C)N2C(=O)C3(NCCc4c3[nH]c3ccccc43)c3cccc1c32 (configuration not stated)	none (no result: INS promoter inh)
COc1cccc(CN2CCN(c3cccc(C(F)(F)F)c3)CC2)c1OC	none (no result: Ins promoter up)
CCC(=O)NC(=S)Nc1cccc(-c2nc3ncccc3o2)c1	none
CC(C)CC(C(=O)Nc1oc(-c2ccco2)c(-c2ccco2)c1C#N)N1C(=O)c2ccccc2C1=O (configuration not stated)	none
Cc1ccc(-c2cn3cccnc3n2)cc1NC(=O)c1ccc(Br)o1	none (no result: WT yeast gro inh)
COc1cccc(N2CC(O)=C(c3nc4ccccc4c(=O)[nH]3)C2=N)c1	Autophagy HCS active
COc1ccc2[nH]c(C(=O)O)c(CCN3C(=O)c4cccc([N+](=O)[O-])c4C3=O)c2c1	none (no result: WT yeast gro inh, Lmaj promast, INS promoter inh, Autophagy HCS)
CNC(=S)N(Cc1ccc(OC)cc1)C1CC(=O)N(c2ccc(Cl)cc2)C1=O (configuration not stated)	Lmaj promast 52.3 (no result: Ins promoter up)
CC(C)C(=O)Nc1ccc(C(=O)N/N=C/c2cc(Br)cc(Br)c2O)cc1	Lmaj promast 89 (no result: INS promoter inh)
Cc1cccc(C(=O)Nc2ccccc2SCC(=O)Nc2ccc(C)c(Cl)c2)c1	none
Cn1c(=O)[nH]c(=O)c2c1nc(N1CCCCC1)n2CCCSc1nc2ccccc2s1	none (no result: Ins promoter up)
CCC(Sc1nc2ccccc2o1)C(=O)O (configuration not stated)	none (no result: INS promoter inh)
COc1cccc(C2CC(c3c(-c4ccccc4)c4cc(Cl)ccc4[nH]c3=O)=NN2S(C)(=O)=O)c1OC (configuration not stated)	Lmaj promast 99.9
CC1=[N+]([O-])C(C)(C)C(c2ccc(Br)cc2)=[N+]1[O-]	none
CN(C)c1cccc(C(=O)OCC(=O)Nc2ccccc2-c2ccccc2)c1	none (no result: INS promoter inh)
COc1ccc2cc(C(=O)C3CCCN(C(=O)c4cc5nc(C)cc(C)n5n4)C3)ccc2c1 (configuration not stated)	none (no result: INS promoter inh)
Cc1ccc2[nH]c3c(c2c1)CN(C(=O)CN1CCN(C(=O)c2ccco2)CC1)CC3	none (no result: WT yeast gro inh, Lmaj promast, INS promoter inh, Autophagy HCS)
CC(=O)Nc1c(C)ccc(S(N)(=O)=O)c1C	none (no result: INS promoter inh)
CC(C)CCNC(=O)CO/N=C/c1ccccc1OC(F)F	none (no result: INS promoter inh)
O=C(Cc1ccccc1)NNc1c2ccccc2nc2ccccc12	WT yeast gro inh 59.4 (no result: INS promoter inh)
OC1(Cc2ccccc2)CCNCC1	none (no result: WT yeast gro inh, Lmaj promast, INS promoter inh, Autophagy HCS)
COc1ccc(S(=O)(=O)N2CCOCC2)cc1NC(=O)CSc1nnc(C2CC2)n1N	none (no result: INS promoter inh)
CC(=O)Nc1ccc2nc(C)n(Cc3ccc(Cl)cc3)c(=O)c2c1	Lmaj promast 78
CC(C)CC(c1nnnn1CC1CCCO1)N1CCN(c2nc3ccccc3s2)CC1 (configuration not stated)	Lmaj promast 91 (no result: INS promoter inh)
COc1ccc(/C=N/NC(=O)C(Cc2c[nH]c3ccccc23)NC(=O)OCC(C)C)cc1[N+](=O)[O-] (configuration not stated)	Lmaj promast 99 (no result: Ins promoter up)
CN(c1ccc([N+](=O)[O-])cc1/C=N/NC(=O)COc1ccccc1)C1CCCCC1	Lmaj promast 91
Cc1ccc2sc(N(CCCN(C)C)C(=O)c3ccc(S(=O)(=O)N(C)C)cc3)nc2c1C	Lmaj promast 74 (no result: Ins promoter up, INS promoter inh)
COc1ccc(Cn2nc(-c3ccccc3)c(N3CCCCC3)cc2=O)cc1	WT yeast gro inh 71.4 (no result: INS promoter inh)
CCn1nc(C)c(CNC(=O)Nc2ccc3c(c2)OCO3)c1C	none (no result: INS promoter inh)
COc1cccc(-c2cc(C(=O)NCCCn3ccnc3)no2)c1	Lmaj promast 96
CCCC(c1nnnn1CS(=O)(=O)c1ccc(C)cc1)N1CCN(c2ccccc2)CC1 (configuration not stated)	none
c1ccc(COc2ccc(OCCN3CCCCC3)cc2)cc1	Lmaj promast 100.3
CC(=O)Nc1ccc(NC(=O)C2CCN(c3ccc(C(F)(F)F)cn3)CC2)cc1	none
FC(F)(F)c1ccc(CN2CCCCCC2)cc1	none
Cc1cccc(N=Nc2c(C)[nH]n(C(N)=S)c2=O)c1C	WT yeast gro inh 72 (no result: INS promoter inh)
c1ccc2c(c1)ncn2CCC1CCCCC1	none
CCOC(=O)C1(CCCc2ccccc2)CCN(C2CCN(C(C)=O)CC2)CC1	Lmaj promast 77.5 (no result: INS promoter inh)
CCn1c(C)c(C)c2cc(C(=O)Nc3cccc(Cl)c3)ccc21	Lmaj promast 62 (no result: INS promoter inh)
CCOc1ccccc1N=C1SC(CC(=O)Nc2ccc(OC)cc2OC)C(=O)N1CCC1=CCCCC1 (configuration not stated)	Lmaj promast 80 (no result: Ins promoter up, INS promoter inh)
O=C(CC1C(=O)CCCC1=O)c1ccccc1	none
O=[N+]([O-])c1cc2c(cc1/C=N\NS(=O)(=O)c1ccccc1)OCO2	none
O=C1/C(=C/c2ccc([N+](=O)[O-])cc2)C=C(c2ccccc2)N1c1ccc(O)cc1	Lmaj promast 100
COc1ccccc1C(=O)Nc1nc2cc3c(cc2s1)OCCO3	Lmaj promast 75 (no result: INS promoter inh)
CC(=O)Nc1ccc(NC(=O)C(C)OC(=O)/C=C/c2cn(-c3ccccc3)nc2-c2cccnc2)cc1 (configuration not stated)	none
COc1ccccc1NS(=O)(=O)c1cccc(NC(=O)c2[nH]c(C)c(C(C)=O)c2C)c1	none (no result: WT yeast gro inh, Lmaj promast, INS promoter inh, Autophagy HCS)
O=C(NC1CCN(C(=O)N2c3ccccc3Sc3ccccc32)CC1)c1ccco1	Autophagy HCS active
O=C(CSc1nnc(-c2cnccn2)n1Cc1ccco1)c1ccccc1	WT yeast gro inh 99
CN(C)C(CNC(=O)/C=C/c1cccc(Cl)c1)c1ccccc1 (configuration not stated)	Lmaj promast 75.4 (no result: INS promoter inh)
COc1ccc(Nc2nnc(C)c(=O)[nH]2)cc1	none
CCOC(=O)c1ccc(NC(=S)N(CCCN2CCCC(C)C2)Cc2cccs2)cc1 (configuration not stated)	Lmaj promast 97 (no result: INS promoter inh)
CCOC(=O)c1ccc[n+](CC(=O)Nc2cc(C(F)(F)F)ccc2Cl)c1	none (no result: INS promoter inh)
CCCc1cc(NCC2CCCO2)n2c(nc3ccccc32)c1C#N (configuration not stated)	Lmaj promast 77.6
CCN(Cc1ccncc1)Cc1cn(C)nc1-c1ccc(Oc2ccccc2)cc1	Lmaj promast 96 (no result: Ins promoter up, INS promoter inh)
O=C(CSc1nc(-c2ccccc2)c(-c2ccccc2)[nH]1)Nc1nccs1	Lmaj promast 98 (no result: INS promoter inh)
Cc1nnc(NCCc2ccccc2)n(N)c1=O	none (no result: Ins promoter up)
Nc1ccc(C23CC4CC(CC(CO)(C4)C2)C3)cc1	none
COC(=O)c1ccccc1NC(=O)CNc1cc(Cl)ccc1N1CCOCC1	WT yeast gro inh 64, Lmaj promast 80
